Screen size: about 1,000 compounds; about 230 (23%) were called active. Roughly 1% stayed inconclusive and do not appear here. No rule for the calls is given here. Some of the results follow. Potency and affinity values are given separately.

Long-chain-fatty-acid--AMP ligase FadD28 (Mycobacterium tuberculosis (strain ATCC 25618 / H37Rv)), sequence (P9WQ59 whole entry, looked up): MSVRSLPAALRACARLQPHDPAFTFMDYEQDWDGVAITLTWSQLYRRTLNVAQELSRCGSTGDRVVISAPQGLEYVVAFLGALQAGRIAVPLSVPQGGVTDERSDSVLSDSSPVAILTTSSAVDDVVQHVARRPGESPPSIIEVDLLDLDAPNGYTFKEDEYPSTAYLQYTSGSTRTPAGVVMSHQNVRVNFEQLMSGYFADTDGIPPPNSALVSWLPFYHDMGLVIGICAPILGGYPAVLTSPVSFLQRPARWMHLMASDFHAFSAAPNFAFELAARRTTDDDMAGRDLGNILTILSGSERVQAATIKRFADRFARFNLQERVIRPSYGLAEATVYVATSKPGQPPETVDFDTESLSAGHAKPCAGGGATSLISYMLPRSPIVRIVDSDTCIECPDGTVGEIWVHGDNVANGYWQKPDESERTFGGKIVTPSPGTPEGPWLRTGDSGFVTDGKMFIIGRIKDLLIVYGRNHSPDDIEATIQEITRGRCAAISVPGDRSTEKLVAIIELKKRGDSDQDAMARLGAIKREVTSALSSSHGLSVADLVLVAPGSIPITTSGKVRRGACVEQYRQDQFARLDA

The assay has as its target Long-chain-fatty-acid--AMP ligase FadD28 (Mycobacterium tuberculosis (strain ATCC 25618 / H37Rv)) (UniProt P9WQ59). The assay can be described thus: inhibitors of FadD28 bisubstrate probe binding, dose response, biochemical, fluorescence polarization, cherry-pick (AID 624273). Particulars: series mostly up to 50 µM; activity change, negative = inhibition: at the top concentration. Background: In fluorescence polarisation assays a small probe gives low polarisation when free and higher when bound to something large.
As to `COc1cc2cncc(Cc3ccc(Cl)cc3)c2cc1OC`, the “activity change, negative = inhibition” value was 21.4% (inactive).

With `CC1(C)CC(=O)C(C(c2ccncc2)C2C(=O)CC(C)(C)CC2=O)C(=O)C1`, the “activity change, negative = inhibition” value is -5.11% (inactive).

For the molecule `CN1CCN(CCCN2c3ccccc3Sc3ccc(Cl)cc32)CC1`, the “activity change, negative = inhibition” value was -5.81% (inactive).

In the case of `O=C(CSc1nncn1-c1cccnc1)N1CCOCC1`, the “activity change, negative = inhibition” value is -0.342% (inactive).

Regarding `CN(Cc1cccc([N+](=O)[O-])c1)Cc1cccc2ccccc12`, the “activity change, negative = inhibition” value is -2.3% (inactive).

Turning to `CC(=O)NNC(=S)Nc1cccc(F)c1`, the “activity change, negative = inhibition” value is -7.85% (inactive).

In the case of `Cc1cccc(NC(=O)NNC(=O)c2ccc3ccccc3c2O)c1`, the “activity change, negative = inhibition” value is -20.9% (inactive).

In the case of `Cc1ccc(SCCN2CCN(C)CC2)cc1`, the “activity change, negative = inhibition” value is -0.503% (inactive).

On to `Cn1ncnc2c(=O)n(C)c(=O)nc1-2`, for which the “activity change, negative = inhibition” value is 5.7% (inactive).

Turning to `CN(C)c1cccc(NC(=O)c2ccco2)c1`, the “activity change, negative = inhibition” value is -6.62% (inactive).

For the molecule `COc1ccccc1NC(=O)c1ccc2c(c1)C(=O)N(c1ccccc1OC)C2=O`, the “activity change, negative = inhibition” value was -0.908% (inactive).

For the molecule `COCCCN1CN(S(=O)(=O)c2ccc(Cl)cc2)c2nc3ccccc3nc21`, the “activity change, negative = inhibition” value was -64.5% (inactive).

With `CC1CCCC(C)N1CCCNC(=O)c1ccc2nc(N3CCOCC3)sc2c1` (stereo not drawn), the “activity change, negative = inhibition” value is 0.187% (inactive).

Consider `O=C(Nc1nc2ccc(SC(F)F)cc2s1)c1ccc(NS(=O)(=O)c2ccc(F)c(F)c2)cc1`, for which the “activity change, negative = inhibition” value was 1.67% (inactive).

For the molecule `COc1ccc(C(=O)NNC(=O)C(=O)NCc2ccccc2)cc1`, the “activity change, negative = inhibition” value was 0.399% (inactive).

In the case of `COc1ccc(OC)c(NC(=O)c2ccc(NC(C)=O)cc2)c1`, the “activity change, negative = inhibition” value was -6.61% (inactive).

As for `Cc1ccc(C)c(C(=O)C(C)OC(=O)c2cccn2C)c1` (stereo not drawn), the “activity change, negative = inhibition” value was 3.23% (inactive).

`O=C(CN1C(=O)c2ccccc2C1=O)N(CCO)Cc1ccccc1`: the “activity change, negative = inhibition” value is -6.65% (inactive).

Turning to `CCCc1nc(N)c(C#N)c(-c2ccco2)c1CC`, the “activity change, negative = inhibition” value is -6.34% (inactive).

Take `O=C(COC(=O)c1cccs1)Nc1cccc(S(=O)(=O)N2CCOCC2)c1`: the “activity change, negative = inhibition” value was -0.358% (inactive).

On to `COc1ccc(S(=O)(=O)N2CCCCCC2)cc1C(=O)NCc1cccs1`, for which the “activity change, negative = inhibition” value was -23.6% (inactive).

As to `CCOC1=C(C#N)CC2(CC1)c1ccccc1-c1ccccc12`, the “activity change, negative = inhibition” value is -7.12% (inactive).

`Cc1ccc(C)n1C(CC(=O)O)c1ccc(C#N)cc1` (stereo not drawn): the “activity change, negative = inhibition” value was -2.01% (inactive).

`O=C1C2CC=CCC2C(=O)N1c1ccc(NCCc2ccc(O)cc2)c([N+](=O)[O-])c1` (stereo not drawn): the “activity change, negative = inhibition” value was -6.2% (inactive).

With `C=CCOc1cccc(C2C(C(=O)c3ccc(C)o3)=C(O)C(=O)N2CCCn2ccnc2)c1` (stereo not drawn), the “activity change, negative = inhibition” value was -6.12% (inactive).

Turning to `O=C(O)c1ccc(N/N=C/C2=Cc3ccccc3OC2)cc1`, the “activity change, negative = inhibition” value is -7.18% (inactive).

In the case of `CC(=O)Nc1sc(N/N=C\c2ccccc2)nc1-c1cccs1`, the “activity change, negative = inhibition” value was -6.1% (inactive).

For the molecule `COc1cc(C(C)=O)ccc1OC(=O)N(C)c1ccccc1`, the “activity change, negative = inhibition” value was -7.74% (inactive).

Take `COc1ccc(Cl)cc1NC(=S)N(Cc1ccc(C(=O)O)cc1)Cc1ccc(OC)c(OC)c1`: the “activity change, negative = inhibition” value is -26.1% (inactive).

In the case of `O=C(O)c1cc(N/N=C/c2c[nH]c3ccccc23)ccc1Cl`, the “activity change, negative = inhibition” value is -0.396% (inactive).

Regarding `CN1CCCC(C(=O)c2ccc(-c3ccccc3)cc2)C1` (stereo not drawn), the “activity change, negative = inhibition” value is -3.14% (inactive).

In the case of `Cc1ccc(S(=O)(=O)N2CCN(C(=O)COC(=O)Cc3cccc(C(F)(F)F)c3)CC2)c(C)c1`, the “activity change, negative = inhibition” value was -8.44% (inactive).

On to `Cc1c(N=Cc2c(O)n(CCc3ccc(F)cc3)c(=O)[nH]c2=O)c(=O)n(-c2ccccc2)n1C`, for which the “activity change, negative = inhibition” value was -5.99% (inactive).

For `Cc1ccc(C)c(C(O)c2ncc(-c3ccccc3F)[nH]2)c1` (stereo not drawn), the “activity change, negative = inhibition” value is -0.658% (inactive).

With `CC1=C(C(=O)OCc2ccccc2)C(c2ccccc2Cl)NC(=O)N1C` (stereo not drawn), the “activity change, negative = inhibition” value is 1.09% (inactive).

As to `OC1(c2ccccc2)c2ccccc2-c2ncccc21` (stereo not drawn), the “activity change, negative = inhibition” value was 0.098% (inactive).

On to `COc1ccc(Cn2c(O)c(C=Nc3ccccc3C(=O)O)c3ccccc3c2=O)cc1`, for which the “activity change, negative = inhibition” value was -11.9% (inactive).

`O=C(CNC(=S)N(Cc1ccccc1)Cc1cccnc1)N1CCOCC1`: the “activity change, negative = inhibition” value is 2.04% (inactive).

As for `CC(C=NNc1ccc([N+](=O)[O-])cn1)=Cc1ccccc1`, the “activity change, negative = inhibition” value is -3.77% (inactive).

For `Fc1ccc(-n2cc(-c3ccccc3)c3c(N4CCOCC4)ncnc32)cc1`, the “activity change, negative = inhibition” value was -3.99% (inactive).

Regarding `FC(F)(F)c1cccc(NC(=S)N2CCN(c3ccccn3)CC2)c1`, the “activity change, negative = inhibition” value was -5.38% (inactive).

Consider `O=C(NNc1ccc(C2CCCCC2)cc1)C(O)(c1ccccc1)c1cccs1` (stereo not drawn), for which the “activity change, negative = inhibition” value was -7.02% (inactive).

As to `O=C(Cc1c(F)cccc1Cl)NC1CCN(Cc2ccccc2)CC1`, the “activity change, negative = inhibition” value was -2.88% (inactive).

On to `O=C(O)c1[nH]c2ccccc2c1C(c1cccc(O)c1)c1c(C(=O)O)[nH]c2ccccc12`, for which the “activity change, negative = inhibition” value was -0.575% (inactive).

`Cc1[nH]c2ccccc2c1C(=O)CN1CCSCC1`: the “activity change, negative = inhibition” value is -5.36% (inactive).

For the molecule `COc1ccc(OC)c(C2CC(=O)Nc3c2c(=O)[nH]c2ncnn32)c1` (stereo not drawn), the “activity change, negative = inhibition” value was -4.84% (inactive).

As for `CC(Oc1ccc(Cl)cc1Cl)c1nc(-c2ccc(NC(=O)c3ccco3)cc2)no1` (stereo not drawn), the “activity change, negative = inhibition” value is 2.14% (inactive).

As for `O=c1[nH]c(=S)[nH]c(O)c1/C=C1\C=Nc2ccccc21`, the “activity change, negative = inhibition” value was -3.93% (inactive).

Regarding `CCOC(=O)C(O)(C1C(=O)CC(C)(C)CC1=O)C(F)(F)F` (stereo not drawn), the “activity change, negative = inhibition” value is -8.07% (inactive).

Regarding `O=C1CC(c2cc(F)ccc2F)c2cc3c(cc2N1)CCC3` (stereo not drawn), the “activity change, negative = inhibition” value is -3.23% (inactive).

As to `OC1(c2ccc3c(c2)OCO3)CCN(Cc2ccccn2)CC1`, the “activity change, negative = inhibition” value is -0.883% (inactive).

Regarding `C[C@@H]1CN([C@H](C)CO)C(=O)c2cc(NC(=O)Nc3ccc(C(F)(F)F)cc3)ccc2O[C@H]1CN(C)C(=O)Nc1ccc(F)cc1`, the “activity change, negative = inhibition” value is -0.926% (inactive).

Take `CCN(C(=O)CSc1nnc(SC)s1)c1c(N)n(Cc2ccccc2)c(=O)[nH]c1=O`: the “activity change, negative = inhibition” value was -4.76% (inactive).

Regarding `O=C(CCCCn1c(=O)c2ccccc2n(CC(=O)Nc2ccc(F)cc2)c1=O)NCc1ccco1`, the “activity change, negative = inhibition” value was -18.9% (inactive).

Consider `CCN(CC)S(=O)(=O)c1cc(C(=O)Nc2cc(Cl)ccc2N2CCN(C)CC2)ccc1Cl`, for which the “activity change, negative = inhibition” value was -17% (inactive).

As to `CCCCCCCCCCCCCCCCCCNc1ccn(C2OC(COP(=O)(O)OCC3OC(n4cc(F)c(=O)[nH]c4=O)CC3O)C(O)C2O)c(=O)n1` (stereo not drawn), the “activity change, negative = inhibition” value is 0.561% (inactive).

`S=C(Nc1ccccc1)N1CCN(c2ccc(N3CCOCC3)nn2)CC1`: the “activity change, negative = inhibition” value was -4.53% (inactive).

For `COc1ccccc1CN1CCN(C(=O)c2ccco2)CC1`, the “activity change, negative = inhibition” value is -5.09% (inactive).

Consider `N#CC1(NC(=O)COC(=O)C2=COCCO2)CCCCC1`, for which the “activity change, negative = inhibition” value is -1.19% (inactive).

As to `Cc1ccccc1-c1cc(C(=O)N2CCCC2)c2ccccc2n1`, the “activity change, negative = inhibition” value is 7.43% (inactive).

In the case of `COc1cc(/C=C2\C(=O)ON=C2c2ccccc2)cc(Br)c1O`, the “activity change, negative = inhibition” value is -5.09% (inactive).

As to `CC(=O)Nc1cnc(-c2ccc(O)cc2C)cn1`, the “activity change, negative = inhibition” value is 1.39% (inactive).

In the case of `CCOc1ccc(CNC(=O)CCc2cn(C)c3ccccc23)cc1OC`, the “activity change, negative = inhibition” value was -4.76% (inactive).

As for `O=C(c1cc2cc(F)ccc2[nH]1)N1CCc2ccccc2C1`, the “activity change, negative = inhibition” value was -16.4% (inactive).

Turning to `COc1ccc(NC(=O)c2ccccc2NS(C)(=O)=O)cc1OC`, the “activity change, negative = inhibition” value was -3.77% (inactive).

In the case of `COc1ccc(-c2coc3c(C(=O)Nc4cccc(C(C)=O)c4)cccc23)c(C)c1`, the “activity change, negative = inhibition” value was -0.536% (inactive).

Consider `CCN(CC(=O)Nc1c(F)cccc1F)C(=O)Cc1ccccc1`, for which the “activity change, negative = inhibition” value is -2.25% (inactive).

Regarding `N#CC1=C(N)OC2=C(C(=O)CCC2)C1c1cc2c(cc1Cl)OCO2` (stereo not drawn), the “activity change, negative = inhibition” value is -6.31% (inactive).
